The whole screen tested about 330,000 compounds, of which about 40 (0.01%) were called active. Calls come from the whole dose curve; as a rule, active = well fitted inhibition curve with a large enough effect; inconclusive = small, poorly fitted or top-dose-only effect, or effect the other way; inactive = flat fitted curve, though single readings scatter. What follows is part of a selection rich in actives, with near analogues and random picks from the rest. Entries that show only a call come without a potency.
Potency is the fitted concentration of half-maximal effect.

Ubiquitin carboxyl-terminal hydrolase 2 (Homo sapiens), sequence (O75604 whole entry, looked up): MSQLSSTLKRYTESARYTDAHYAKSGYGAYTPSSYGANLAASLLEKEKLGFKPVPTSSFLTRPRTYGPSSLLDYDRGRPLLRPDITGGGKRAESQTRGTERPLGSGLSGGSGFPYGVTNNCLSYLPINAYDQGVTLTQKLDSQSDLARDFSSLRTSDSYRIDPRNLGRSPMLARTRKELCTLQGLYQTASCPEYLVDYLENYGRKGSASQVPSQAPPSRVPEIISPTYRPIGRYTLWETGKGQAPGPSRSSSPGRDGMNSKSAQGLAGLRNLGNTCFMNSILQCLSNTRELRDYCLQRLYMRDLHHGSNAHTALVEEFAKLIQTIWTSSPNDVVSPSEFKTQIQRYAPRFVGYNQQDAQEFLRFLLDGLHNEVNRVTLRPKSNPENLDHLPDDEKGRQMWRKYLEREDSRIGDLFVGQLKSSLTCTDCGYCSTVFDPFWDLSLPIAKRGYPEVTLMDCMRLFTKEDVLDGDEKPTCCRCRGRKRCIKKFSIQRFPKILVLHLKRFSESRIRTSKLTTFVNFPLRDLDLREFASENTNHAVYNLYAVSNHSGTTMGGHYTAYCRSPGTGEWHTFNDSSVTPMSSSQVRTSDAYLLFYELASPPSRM

This assay addresses Ubiquitin carboxyl-terminal hydrolase 2 (Homo sapiens) (UniProt O75604). Kind of assay: qHTS Assay for Inhibitors of Ubiquitin-specific Protease USP2a Using CHOP2 as the Reporter. The conditions noted are these: USP2 core, Ub-CHOP2 coupled fluorogenic reporter, 485/531; series mostly up to 38.3 µM. Summed up:
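USP2 core (10nM final) preincubated 30min RT with compound in 20mM Tris-HCl pH 8.0, 2mM CaCl2, 2mM beta-mercaptoethanol, 0.05% CHAPS; 25nM Ub-CHOP2 plus 25nM reporter substrate added, fluorescence (Ex485/Em531) read after 60min.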
Regarding `C=CCn1cc(Cl)cc(C(=O)Nc2ccccc2)c1=O`, the activity change, negative = inhibition result is “inactive”.
Same read-out and setting: then `COc1ccc(Cl)cc1N(CC(=O)N1CCCCC1)S(C)(=O)=O`, with “inactive”; and `CC(c1ccco1)N(C(=O)Nc1ccccc1)C1CCCCC1` (stereo not drawn), with “inactive”; and `COc1ccc(C(=O)C2CCCN(C(=O)c3cc(C)on3)C2)cc1F` (stereo not drawn), with “inactive”.
`COc1cccc(/C=C(/CC(=O)Nc2ccc(N3CCOCC3)cc2)c2nc3ccccc3s2)c1`: the activity change, negative = inhibition entry is “inactive”.
Same read-out and setting: under `CCN(CC)CCN1C(=O)C(=O)/C(=C(/O)c2cnn(-c3ccccc3)c2C)C1c1cccs1` (stereo not drawn) stands “inactive”.
Same read-out and setting: under `Cc1c([N+](=O)[O-])c(N)nn1C` stands “inactive”; under `CC(=O)O[C@H]1CC[C@@]2(C)[C@@H](CC[C@@H]3[C@@H]2CC[C@]2(C)[C@@H](C(C)(C)O)C[C@@H]32)C1`, “inactive”; under `CC(C)(CNC(=O)c1cc(=O)[nH]c2ccccc12)N1CCOCC1`, “inactive”.
Regarding `COc1ccccc1CNC(=O)CCCNS(=O)(=O)c1cccc2nsnc12`, the activity change, negative = inhibition result was “inactive”.
In the case of `CC(C)[C@@H]1NC(=O)c2cc([N+](=O)[O-])cc(I)c2NCCC[C@@H](C(=O)NC(CC(=O)O)C(N)=O)NC(=O)[C@H](CO)NC1=O` (stereo partly drawn), the activity change, negative = inhibition result is “inactive”.
Same read-out and setting: then `CC(C)NC(=O)C(=O)NCCCOC(C)C`, with “inactive”; and `CC(C)(C)[Si](OCC[C@@H]1C[C@@]1(C)[C@@H](NP(=O)(c1ccccc1)c1ccccc1)c1ccccc1)(c1ccccc1)c1ccccc1`, with “inactive”; and `CC(C)CC1NC(=O)c2cc(Cl)ccc2-n2c1nc1ccccc1c2=O` (stereo not drawn), with “inactive”.
Take `CC1COC2C(O1)N(S(C)(=O)=O)CCN2S(C)(=O)=O` (stereo not drawn): the activity change, negative = inhibition entry is “inactive”.
The same measure, in the same setting: then `CCOC(=O)c1sc(NC(=O)CSc2nc3c(c(=O)n2-c2ccccc2)SCC3)c(C(=O)OCC)c1C`, with “inactive”.
Take `CN(C)/C=C(/C(=O)c1ccc(Cl)cc1)S(=O)(=O)c1ccccc1`: the activity change, negative = inhibition result is “inactive”.
The same measure, in the same setting: then `COc1cc(OC)cc(C(=O)N[C@H](C(=O)OCC(=O)NC(C)c2ccccc2)C(C)C)c1` (stereo partly drawn), with “inactive”; and `CCNC(=O)c1sccc1-n1cccc1`, with “inactive”.
Same read-out and setting: under `Cc1ccc(C)c(CSc2nc(-c3ccco3)nc3c2c(=O)n(C)c(=O)n3C)c1` stands “inactive”.
Still for that read-out and setting: under `CCCC(C)C(=O)NCc1ccncc1` (stereo not drawn) stands “inactive”; under `CCOC(=O)C(CC)/C(C)=N\NC(=O)c1cccc(C)c1` (stereo not drawn), “inactive”; under `CCCN(CC(=O)NC(=O)NC1CCCCC1)CC(=O)Nc1cc(Cl)ccc1Cl`, “inactive”.
For `CCCCCCCCn1c2c(c(=N)c3c1CCC3)CCCC2`, the activity change, negative = inhibition entry was “inactive”.
Same read-out and setting: then `Cc1ccc(C(=O)Nc2nnc(C3=COCCO3)o2)cc1C`, with “inactive”; and `COc1ccc(-c2[nH]ncc2CN(Cc2nccn2C)C(C)C)cc1F`, with “inactive”; and `COC(c1ccccc1)(c1ccccc1)C(Oc1nc(C)cc(C)n1)C(=O)O` (stereo not drawn), with “inactive”.
On the same count and under the same terms, then `Cc1ccc(CN2CCN(Cc3ccccc3-c3ccco3)CC2CCO)o1` (stereo not drawn), with “inactive”; and `O=[N+]([O-])C(=c1ccc2c(c1)N1C3=C(CCCC3)CC3CCCCC31N=2)[N+](=O)[O-]` (stereo not drawn), with “inactive”; and `O=C(COC(=O)c1ccc(F)cc1F)Nc1ncccn1`, with “inactive”.
As to `CCOc1ccc(NC(=O)c2ccc(NC(=O)COC(=O)c3ccc(NC(=O)CC#N)cc3)cc2)cc1`, the Potency is 7.94 µM (active).
Consider `COc1ccccc1/C=C/CN1CCC(CO)(Cc2ccccc2)CC1`, for which the activity change, negative = inhibition entry is “inactive”.
On to `C#CCOCCOCCOCCNc1nc(N2CCN(C(=O)CCCCCCCCCCNC(=O)Cn3cc(CCCCCN)nn3)CC2)nc(N2CCN(C(=O)CCCCCCCCCCNC(=O)[C@H](CO)n3cc(CCCSC)nn3)CC2)n1`, for which the activity change, negative = inhibition entry is “inactive”.
Still for that read-out and setting: then `C#CCOCCOCCOCCNc1nc(N2CCN(C(=O)C([C@@H](C)O)n3cc([C@@H](N)CCCCN)nn3)CC2)nc(N2CCN(C(=O)[C@H](CCCCN)n3cc(CN)nn3)CC2)n1` (stereo partly drawn), with “inactive”.
The same measure, in the same setting: under `COc1cc2c(C(=O)N3CCN(C)CC3)c(CSc3ccccc3)n(C)c2cc1Br` stands “inactive”.
Still for that read-out and setting: under `Cc1nc(SC(C)C)[nH]c(=O)c1Cc1ccccc1` stands “inactive”; under `COc1cccc(CNS(=O)(=O)c2csc(C(N)=O)c2)c1`, “inactive”; under `CCOC(=O)c1c(NC(=O)CCCN2CCOCC2)sc2c1CC(C)(C)OC2`, “inactive”.
With `Cc1cc(C)c(S(=O)(=O)N2CCOCC2)cc1C`, the activity change, negative = inhibition result is “inactive”.
As for `O=C(CCc1nnc(Cc2ccc3c(c2)OCO3)o1)NCCc1ccccc1Cl`, the activity change, negative = inhibition result is “inactive”.
On the same count and under the same terms, then `CN(C)CCCNc1c2c(c(C#N)c3nc4ccccc4n13)CCC2`, with “inactive”; and `Cn1nnnc1NCc1ccc(Cl)c(Cl)c1`, with “inactive”; and `CSC1=NCCN1C(=O)c1ccc(S(=O)(=O)N2CCOCC2)cc1`, with “inactive”.
`O=C1C2C3C=CC(C3)C2C(=O)N1c1ccc(S(=O)(=O)Nc2nccs2)cc1` (stereo not drawn): the activity change, negative = inhibition entry was “inactive”.
Same read-out and setting: then `Cn1c(CC(=O)NNC(=O)c2ccccc2F)nc2ccccc21`, with “inactive”; and `Cc1ccc(C(=O)N/C(=C/c2ccco2)C(=O)NCCc2c[nH]c3ccccc23)cc1C`, with “inactive”.
In the case of `Cc1nc2nc(COc3ccccc3)[nH]n2c(=O)c1C`, the activity change, negative = inhibition result is “inactive”.
Still for that read-out and setting: under `Cc1cc(NS(=O)(=O)c2ccc(NC(=O)c3cccnc3)cc2)nc(C)n1` stands “inactive”.
With `O=c1[nH]c(=S)[nH]c2[nH]c(=S)[nH]c12`, the activity change, negative = inhibition result was “inactive”.
For the compound `CCC(=O)Nc1c(S(=O)(=O)c2ccccc2)c2nc3ccccc3nc2n1Cc1ccccc1`, the activity change, negative = inhibition result is “inactive”.
For the compound `C[C@@H]1C[C@@H]2O[C@H]2/C=C\C=C\C(=O)Cc2c(Cl)c(O)cc(O)c2C(=O)O1`, the activity change, negative = inhibition result is “inactive”.
Regarding `COc1ccc2c(c1OC)C(=O)c1ccccc1C2=O`, the activity change, negative = inhibition result was “inactive”.
Regarding `CCNC(=S)N(CCN(CC)CC)Cc1cc2cc3c(cc2[nH]c1=O)OCO3`, the activity change, negative = inhibition result was “inactive”.

The values above are taken from PubChem BioAssay AID463254 (National Center for Advancing Translational Sciences (NCATS), 2010).
